Data from the supplement of paper PMC6992640.
Structures can show the parent of a compound that is named as a salt. ± gives the standard deviation of the averaged measurements.

What was measured:
Assay in all cases: cell viability (% of vehicle); higher = less cytotoxic
Conditions in all cases: 10 µM; 72 h
HCI01 = system: HCI01 (cells of a triple-negative basal-like breast cancer xenograft)
HCI03 = system: HCI03 (cells of an ER-positive luminal breast cancer xenograft)
HCI09 = system: HCI09 (cells of a triple-negative luminal androgen receptor type breast cancer xenograft)
HCI11 = system: HCI11 (cells of an ER-positive luminal breast cancer xenograft)
HCI13 = system: HCI13 (cells of an ER-positive luminal breast cancer xenograft)
HCI16 = system: HCI16 (cells of a triple-negative basal-like breast cancer xenograft)
UCD52 = system: UCD52 (cells of a triple-negative basal-like breast cancer xenograft)
WHIM2 = system: WHIM2 (cells of a triple-negative basal-like breast cancer xenograft)
WHIM30 = system: WHIM30 (cells of a triple-negative basal-like breast cancer xenograft)
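Also: PDX cells carrying CMV promoter-driven luciferase, viability read as total photon flux per second by IVIS imaging following D-luciferin, vehicle control 0.1% DMSO.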

Structure (SMILES)	cell viability (HCI01)	cell viability (HCI03)	cell viability (HCI09)	cell viability (HCI11)	cell viability (HCI13)	cell viability (HCI16)	cell viability (UCD52)	cell viability (WHIM2)	cell viability (WHIM30)
C#CC1(OC(C)=O)CCC2C3CCC4=CC(OC(C)=O)CCC4C3CCC21C (centres undefined) [Ethynodiol diacetate]	136 ± 22	118	86.3 ± 5.5	73.4	142 ± 16	136	84.9 ± 5.6	107 ± 17	112 ± 16
CCC1OC(=O)C(C)C(OC2CC(C)(OC)C(O)C(C)O2)C(C)C(OC2OC(C)CC(N(C)C)C2O)C(C)(O)CC(C)C(=NOCOCCOC)C(C)C(O)C1(C)O (centres undefined) [Roxithromycin]	138 ± 34	147	113 ± 25	101	133 ± 12	154	103 ± 2.8	103 ± 17	188 ± 29
CN1CCCC1c1cccnc1.O=C(O)C(O)C(O)C(=O)O.O=C(O)C(O)C(O)C(=O)O (centres undefined) [Nicotine Difartrate]	115 ± 7.3	107	126 ± 40	114	99.2 ± 3.9	98.7	100 ± 12	99.6 ± 9.8	121 ± 2.7
Cc1onc(-c2ccccc2)c1-c1ccc(S(N)(=O)=O)cc1 [Valdecoxib]	126 ± 28	126	85.3 ± 11	98	109 ± 1.1	99.8	74 ± 11	95.5 ± 4.2	78.92 ± 0.35
O=C1OC(C(O)CO)C(O)=C1O (centres undefined) [Vitamin C]	76.9 ± 31	111	93.6 ± 11	84.3	90 ± 12	108	75 ± 3.8	113 ± 34	135 ± 5.2
CC12CCC3c4ccc(O)cc4CCC3C1CCC2OC(=O)CCC1CCCC1 (centres undefined) [Estradiol Cypionate]	168 ± 2.2	101	96.6 ± 4.5	93.1	180 ± 16	147	92 ± 6.5	110 ± 10	130 ± 12
Cl.O=C1CN2Cc3c(ccc(Cl)c3Cl)NC2=N1 [Anagrelide HCl]	121 ± 3.8	140	103 ± 9.3	120	128 ± 11	103	84.4 ± 4.6	116 ± 3.4	98.1 ± 2.5
CC#CCn1c(N2CCCC(N)C2)nc2c1c(=O)n(Cc1nc(C)c3ccccc3n1)c(=O)n2C (centres undefined) [Linagliptin (BI-1356)]	160 ± 22	108	95.4 ± 7.2	142	105 ± 6.1	179	136 ± 2.3	111 ± 1.3	167 ± 7.3
CCc1cccc2c3c([nH]c12)C(CC)(CC(=O)O)OCC3 (centres undefined) [Etodolac]	117 ± 23	104	98.8 ± 27	97.2	97.3 ± 8	96.8	79.2 ± 9.2	92.6 ± 19	86 ± 8.4
O=C(NCCO[N+](=O)[O-])c1cccnc1 [Nicorandil]	81.9 ± 59	135	93.1 ± 9.9	89.3	151 ± 28	113	82.6 ± 8.1	120 ± 9.5	127 ± 5.8
Cc1cnc(C(=O)NCCc2ccc(S(=O)(=O)NC(=O)NC3CCCCC3)cc2)cn1 [Glipizide]	104 ± 16	128	106 ± 16	108	93.1 ± 1.8	99.1	83.6 ± 5.6	87.2 ± 11	138 ± 12
CNCC(O)c1ccc(O)c(O)c1.Cl (centres undefined) [Epinephrine HCl]	102 ± 3.8	112	91.6 ± 15	76.6	118 ± 17	119	118 ± 11	142 ± 3.3	100 ± 1.1
CCN(CC)C(=S)SSC(=S)N(CC)CC [Disulfiram]	140 ± 49	75.8	71.6 ± 4.1	66.5	90 ± 5.2	92.3	82.3 ± 8.8	102 ± 8	115 ± 14
CCNC1CC(C)S(=O)(=O)c2sc(S(N)(=O)=O)cc21.Cl (centres undefined) [Dorzolamide HCl]	100 ± 4.5	111	96.8 ± 21	130	121 ± 5.2	98.2	71.8 ± 5.1	105 ± 8.4	89.3 ± 6.7
CN1CCC(=C2c3ccccc3CCn3c(C=O)cnc32)CC1 [Alcaftadine]	94.1 ± 31	117	94.3 ± 18	86.9	120 ± 20	124	92.4 ± 10	97.9 ± 3.4	114 ± 6.9
COc1ccc(-c2ccc3cc(C(=O)O)ccc3c2)cc1C12CC3CC(CC(C3)C1)C2 [Adapalene sodium salt]	115 ± 29	81.9	114 ± 37	98.3	183 ± 2.4	158	157 ± 19	104 ± 10	96.8 ± 6.8
CC1C(=O)OC2CC34C5CC(C(C)(C)C)C36C(OC(=O)C6O)OC4(C(=O)O5)C21O (centres undefined) [Ginkgolide A]	98.9 ± 14	112	97.3 ± 6.1	96.5	114 ± 6	116	91.6 ± 10	101 ± 12	91.5 ± 9.4
CN1C2CCCC1CC(NC(=O)c1nn(C)c3ccccc13)C2.Cl (centres undefined) [Granisetron HCl]	116 ± 6.1	111	90.4 ± 1.8	97.6	96.2 ± 16	89.6	113 ± 3.7	88.1 ± 22	115 ± 16

Structure (SMILES)	cell viability (HCI01)	cell viability (HCI03)	cell viability (HCI09)	cell viability (HCI11)	cell viability (HCI13)	cell viability (HCI16)	cell viability (UCD52)	cell viability (WHIM2)	cell viability (WHIM30)
CC1(C)SC2C(NC(=O)C(N)c3ccc(O)cc3)C(=O)N2C1C(=O)O (centres undefined) [Amoxicillin]	123 ± 28	112	103 ± 4.6	112	141 ± 17	120	84.9 ± 12	138 ± 44	102 ± 10
CCc1ccc(CCOc2ccc(CC3SC(=O)NC3=O)cc2)nc1.Cl (centres undefined) [Pioglitazone HCl]	119 ± 6.9	129	93.7 ± 19	125	126 ± 2	102	116 ± 11	116 ± 13	182 ± 40
O=c1ncnc2[nH][nH]cc1-2 [Allopurinol]	111 ± 8.6	132	94.3 ± 13	110	98.9 ± 12	103	84.5 ± 3.3	97.49 ± 0.5	122 ± 8.1
Cl.NCCc1ccc(O)c(O)c1 [Dopamine HCl]	112 ± 25	103	113 ± 37	84.4	59 ± 2.7	125	93.6 ± 0.5	56 ± 2.1	128 ± 6.4
CC(C)(O/N=C(\C(=O)N[C@@H]1C(=O)N2C(C(=O)[O-])=C(C[n+]3ccccc3)CS[C@H]12)c1csc(N)n1)C(=O)O [Ceftazidime]	101 ± 17	98.6	97.7 ± 0.81	81.6	119 ± 8.4	149	120 ± 15	120 ± 3.6	99.7 ± 8.2
CC#CC1(O)CCC2C3CCC4=CC(=O)CCC4=C3C(c3ccc(N(C)C)cc3)CC21C (centres undefined) [Mifepristone]	113 ± 13	99.2	72.6 ± 18	73.5	47.5 ± 0.63	89.3	73.3 ± 6.9	89.7 ± 2.1	93.3 ± 3
Cc1cccc(N(C)C(=S)Oc2ccc3ccccc3c2)c1 [Tolnaftate]	113 ± 28	140	72.7 ± 30	95.2	96.2 ± 8.2	108	71.2 ± 2.5	91.6 ± 8.1	131 ± 9.2
CC(=O)OC1CCC2(C)C(=CCC3C2CCC2(C)C(c4cccnc4)=CCC32)C1 (centres undefined) [Abiraterone acetate]	96.7 ± 14	87.6	65.8 ± 28	88.7	68 ± 12	98	62.6 ± 1.9	95.5 ± 20	117 ± 51
CCOC(=O)NC1CCC2C(C1)CC1C(=O)OC(C)C1C2C=Cc1ccc(-c2cccc(F)c2)cn1 (centres undefined) [Vorapaxar]	132 ± 37	121	90.5 ± 21	104	84.1 ± 22	108	76.4 ± 3.5	115 ± 27	72.6 ± 10
CC1(C)SC2C(NC(=O)C(C(=O)[O-])c3ccccc3)C(=O)N2C1C(=O)[O-].[Na+].[Na+] (centres undefined) [Carbenicillin, Disodium Salt]	93 ± 4.2	92.6	94 ± 0.98	103	86.7 ± 1.1	105	85.4 ± 3.6	110 ± 17	115 ± 2
CCCN(CCC)CCc1cccc2c1CC(=O)N2.Cl [Ropinirole HCl]	61.7 ± 39	93.8	87.9 ± 2.6	86.3	95.9 ± 8.2	102	78.9 ± 7.1	91.6 ± 38	126 ± 12
OCC1OC(OC2(CCl)OC(CCl)C(O)C2O)C(O)C(O)C1Cl (centres undefined) [Sucralose]	112 ± 2.4	128	91.4 ± 5.3	89.1	70 ± 4.5	140	70.9 ± 6.8	124 ± 30	110 ± 7.1
CC1(C)CCC(C)(C)c2cc(NC(=O)c3ccc(C(=O)O)cc3)ccc21 [Tamibarotene]	108 ± 22	63.1	65.6 ± 45	95.9	73.8 ± 30	77.1	124 ± 10	98.1 ± 28	121 ± 9.1
O=C1c2ccccc2C(=O)C1c1ccccc1 [Phenindione]	127 ± 33	142	104 ± 5.7	94.7	92.6 ± 26	114	104 ± 7.3	124 ± 13	159 ± 35
O=S(=O)([O-])CCS.[Na+] [Mesna]	112.4 ± 0.12	118	98.4 ± 6.8	103	141 ± 28	97.2	89.3 ± 3.8	100 ± 13	106 ± 6.6
CC12CCC(O)CC1=CCC1C2CCC2(C)C(c3cccnc3)=CCC12 (centres undefined) [Abiraterone]	138 ± 7.1	168	86.1 ± 4.6	76.6	145 ± 42	111	94.1 ± 9.2	131 ± 6.1	156 ± 22
COC(=O)Nc1nc2ccc(C(=O)c3ccc(F)cc3)cc2[nH]1 [Flubendazole]	104 ± 3.6	103	103 ± 2.5	81.8	102 ± 8.7	140	80.3 ± 3.1	139 ± 36	106.1 ± 0.14
CCCNC(=O)NS(=O)(=O)c1ccc(Cl)cc1 [Chlorpropamide]	121 ± 28	113	73.9 ± 18	82.9	81.8 ± 25	105	92.5 ± 5.9	99.5 ± 14	104 ± 4.6
